High-throughput results: PubChem, National Center for Advancing Translational Sciences (NCATS)
In the library only some 7.5% were active in any assay of this set; here they are far more common.
ELG1 genotoxic: qHTS screen for small molecules that induce genotoxicity in human embryonic kidney (HEK293T) cells expressing luciferase-tagged ELG1 | AID 504466, 2011 | 1.3% of 330,000 active | HEK293T ELG1-luciferase reporter, luminescence, 16 h | Potency, µM (highest dose often 46 µM), without a hit: at the top dose activity change, positive = activation, usual class: activators; also: % of control where 0% means no effect; nearly all actives have a fitted effect of over 60% in size
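Step 1: seed 2,000 HEK293T ELG1-luciferase cells per well. Step 2: add compound or DMSO, incubate 16 hr at 37 °C. Step 3: ONE-Glo, 30 min at room temperature, read luminescence.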
NPC1 promoter act: qHTS Assay for NPC1 Promoter Activators; 2.4% of 320,000 active; Potency, µM (top dose mostly 9.22 µM), for inactives: at the top dose activation, hits mostly activators; AID 485313, 2010; Huh7 NPC1 promoter luciferase reporter, 24 h; also: % of control where 0% means no effect; nearly all actives have a fitted effect of over 60% in size
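Huh7 cells stably carrying NPC1 promoter–luciferase, plated in Opti-MEM with 10% FBS for 2 h, were exposed to compound in DMSO for 24 h at 37 °C; luciferase reagent was added for 10 min and luminescence read.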
Rab9 promoter act: qHTS Assay for Rab9 Promoter Activators. Huh7 Rab9 promoter-luciferase reporter, luminescence, 24 h. Potency, µM (titrated, usually from 9.22 µM), inactives show at the highest dose activation, negative = inhibition, hits mostly activators. 2.8% of 320,000 active; also: % of control where 0% means no effect; nearly all actives have a fitted effect of over 60% in size
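Quantitative HTS format; Huh7 Rab9-luciferase reporter cells (1500/well) receive compound 2 h post-plating, incubate 24 h at 37 °C, then get luciferase reagent for 10 min before luminescence reading.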
FLuc modulator: qHTS profiling assay for firefly luciferase inhibitor/activator using purifed enzyme and Km concentrations of substrates (counterscreen for miR-21 project); 6.9% of 360,000 active; Potency, µM (highest dose often 57.5 µM), for the others: at the highest dose activity change, negative = inhibition, hits mostly inhibitors; Luciferin 4-monooxygenase (Photinus pyralis), P08659; AID 588342, 2011; purified FLuc, Km substrates, luminescence inhibition;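 also: plate controls were vehicle for no effect and reference inhibitor for full effect; nearly all actives have a fitted effect of over 55% in size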
Target sequence (P08659 whole entry, looked up): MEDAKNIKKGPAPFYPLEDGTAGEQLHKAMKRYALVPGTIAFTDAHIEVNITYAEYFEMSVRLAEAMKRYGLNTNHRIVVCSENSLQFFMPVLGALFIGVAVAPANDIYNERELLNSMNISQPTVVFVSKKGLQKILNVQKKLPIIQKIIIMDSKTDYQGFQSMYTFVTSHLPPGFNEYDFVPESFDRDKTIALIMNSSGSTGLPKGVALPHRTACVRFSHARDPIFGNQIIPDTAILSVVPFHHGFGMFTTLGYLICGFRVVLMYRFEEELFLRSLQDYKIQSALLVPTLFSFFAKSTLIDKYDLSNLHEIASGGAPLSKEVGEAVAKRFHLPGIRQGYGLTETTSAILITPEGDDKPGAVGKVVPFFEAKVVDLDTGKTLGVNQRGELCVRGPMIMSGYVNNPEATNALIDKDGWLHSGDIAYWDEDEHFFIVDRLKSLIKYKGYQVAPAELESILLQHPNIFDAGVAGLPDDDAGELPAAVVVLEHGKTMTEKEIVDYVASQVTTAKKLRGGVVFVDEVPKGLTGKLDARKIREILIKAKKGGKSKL
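Purified P. pyralis luciferase, 10 nM final, with Km-level 10 uM D-luciferin and 10 uM ATP in 50 mM Tris acetate pH 7.5, 10 mM Mg acetate, 0.01% Tween-20, 0.05% BSA; 6-point qHTS titration about 60 µM downward; luminescence read.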
SMN2 splice enh: qHTS Assay for Enhancers of SMN2 Splice Variant Expression; HEK293 SMN2-luciferase splicing reporter, luminescence, 30-36 h; Potency, µM (series often up to 46.1 µM), without a hit: at the top dose activity change, positive = activation, most hits filed as activators; 2.8% of 210,000 active; also: % of control where 0% means no effect; nearly all actives have a fitted effect of over 55% in size
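HEK293 cells carry an SMN2 minigene-luciferase reporter in which exon 7 inclusion puts luciferase in frame. Cells were seeded at 2000 cells/well, attached for 10-12 hours, then exposed to compounds for 30-36 hours at 37C before ONE-Glo luminescence.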
* hit, by the source's call; u = inconclusive; x = no result given; ! = a repeat was not active; [ ] = remark or other dose. Calls follow the shape of the dose curve; as a rule, active = well fitted curve in the direction sought with a large enough effect; inconclusive = small, poorly fitted or top-dose-only effect, or another doubt; inactive = no such curve, though single readings can be large; an effect the other way counts as inactive or inconclusive. Potency is read from the fitted curve at half-maximal effect.

SMILES	ELG1 genotoxic	NPC1 promoter act	Rab9 promoter act	FLuc modulator	SMN2 splice enh
Oc1cc2c(cc1O)[C@@H](c1ccccc1)CNCC2	-2.4%	-0.3%	-3.2%	4.78µM*	-29.5%
CC(C)(C)CC(=O)Nc1cccc(-c2cn3cccnc3n2)c1	u	u	2.51µM*	10.7µM*	11.2µM*
O=C(Nc1nccs1)c1ccc(COc2ccccc2)o1	u	2.51µM*	4.47µM*	u	x
CCN(Cc1ccccc1)C(=O)c1cc2ccc3cccnc3c2[nH]1	x	x	x	9.53µM*	x
Cc1ccccc1-c1nc2cc(NC(=O)C3CC3)ccc2o1	4.61µM*	0.447µM*	0.501µM*	1.69µM*	x
Cc1cc2nc3[nH]c4c(Cl)cc(Cl)cc4c3nc2cc1C	x	x	x	x	2.0%[9.22 µM]
CCOc1ccc(NC(=O)Nc2ccc3c(c2)nc(C)n3C)cc1	5.0%	2.5%	12.7%	u	x
COc1ccc(NC(=O)CN(C)C2=NS(=O)(=O)c3ccccc32)cc1Cl	-2.0%	x	x	x	x
O=C(CSCC(=O)Nc1nc(-c2ccc3c(c2)OCO3)cs1)Nc1nccs1	-0.4%	24.7%	24.7%	u	x
COc1ccc(OCc2nc3ccccc3n2Cc2ccccc2Cl)cc1	x	x	x	u	-11.5%
CCOC(=O)/C(C#N)=C/c1ccc(OC(=O)c2ccccn2)cc1	2.7%	-0.9%	-3.3%	-17.0%	10.5%
Nc1c(C(=O)Nc2ccccc2)sc2nc(-c3ccco3)ccc12	5.7%	u	u	12µM*	2.2%
COc1ccc(/C=N/c2oc(C)c(C)c2C#N)c(OC)c1	1.6%	-1.5%	-2.1%	1.4%	x
CCn1c(SCC(=O)Nc2ccc(C(C)=O)cc2)nc2c([nH]c3ccccc32)c1=O	16.4µM*	-0.9%	19.3%	3.5%	x
O=C(OCC(=O)N1CCc2ccccc21)c1ccccc1	u	-0.8%	5.9%	9.53µM*	1.6%
CCCn1ccc2c(OCC(=O)Nc3ccc(F)cc3F)cccc2c1=O	x	x	x	3.9%	x
COc1cccc(C2CC(=O)Nc3c2c(=O)n(C)c2nc4ccccc4n32)c1OC (centres undefined)	x	x	x	u	2.2%
CC1=NN(C(N)=S)C(=O)C1N=Nc1ccccc1C(=O)O (centres undefined)	-4.2%	-2.1%	7.5%	4.9%	x
COc1ccc(CNC(=O)CCCNC(=O)c2ccc(Cl)cc2)cc1OC	-0.6%	1.0%	-4.6%	-1.3%	x
N/C(=N\OC(=O)c1ccccc1)c1ccn[nH]1	10.3µM*	2.24µM*	3.55µM*	6.75µM*	x
O=C(Nc1ccc(-c2nc3cc(Cl)ccc3o2)cc1)C1CCCO1 (centres undefined)	18.4µM*	0.794µM*	0.501µM*	1.2µM*	2.82µM*
CCC1=C2CC[C@H]3C(=O)N(CC)C(=O)[C@H]3[C@H]2[C@@]2(C)C(=O)N(CC(=O)OC)C(=O)N2C1=O	x	x	x	x	-1.9%
Cc1ccc(CN(C)C(=O)c2cc(COc3ccc(F)cc3Cl)on2)o1	9.4%	14.1%	14.3%	21.3µM*	x
COC(=O)c1ccc(/C=C2\N=C(SC)SC2=O)cc1	0.1%	-0.1%	0.6%	-6.5%	x
c1ccc(CSCc2cn3ccccc3n2)cc1	u	2.82µM*	1.12µM*	16.9µM*	15.8µM*
SMILES	ELG1 genotoxic	NPC1 promoter act	Rab9 promoter act	FLuc modulator	SMN2 splice enh
CC(=O)c1ccccc1NC(=O)c1ccc2c(c1)NC(=O)C(C)S2 (centres undefined)	u	u	u	15.1µM*	x
CN(C)c1ccc(C2C=C(c3ccccc3)Nc3nnnn32)cc1 (centres undefined)	x	x	x	-7.1%	-13.2%
CCN1CCN(C(=O)c2cc3c(s2)-c2c(C)cccc2OC3)CC1	u	u	3.98µM*	10.7µM*	x
Cc1cc(Cl)ccc1OCc1nc(-c2ccc(-n3cccc3)cc2)no1	x	x	x	-1.4%	-7.9%
CCOC(=O)c1ccc(NC(=O)Cn2nc(SC)c(S(=O)(=O)c3ccc(Cl)cc3)c2N)cc1	x	x	x	5.9%	-72.6%
COc1cccc(Nc2nc(N)nc(-c3oc4ccccc4c3C)n2)c1	3.2%	-7.3%	18.7%	19µM*	u
COc1ccc(CNC(=O)CSc2nnc3c(n2)[nH]c2ccc(OC)cc23)cc1	-1.1%	-0.5%	5.6%	3.3%	x
O=C(NCc1ccco1)c1cc2c(s1)CCCCC2	11.6µM*	3.98µM*	1.58µM*	13.5µM*	14.1µM*
CNC(=O)/C(C#N)=C/c1cccc(Oc2ccccc2)c1	u	-3.7%	-2.8%	8.49µM*	x
Fc1ccc(Nc2nc(-c3ccncc3)cs2)cc1	-1.2%	u	u	u	u
CN(C)c1cccc(C(=O)OCC(=O)c2ccc[nH]2)c1	u	3.16µM*	1.41µM*	10.7µM*	x
COC(=O)c1ccc2c(CCO)c[nH]c2c1	u	u	29.4%	23.9µM*	x
CCOC(=O)c1ccc(NC(=O)CC2C(=O)N(c3cccc(OC)c3)C(=O)N2CCOC)cc1 (centres undefined)	1.1%	-1.5%	-1.2%	-0.7%	3.98µM*
CC1=NN(C(N)=S)C(=O)C1N=Nc1ccccc1Cl (centres undefined)	8.7%	17.4%	14.9%	u	x
Nc1ccccc1Nc1cc(-c2ccccc2)[nH]n1	7.5%	-27.8%	-15.9%	10.7µM*	u
